Assay results taken from PubChem BioAssay (NCI).
Compounds without any hit were thinned out: in the full panel of roughly 83,000, 20% have a hit.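 The test compound was applied at a single concentration to cells in 96-well plates for 48 hours, and percent growth was recorded.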 Calls of active or inactive are those of the source. The calls were made as follows: active = growth percent below 10; inactive = the rest.

Legend:
Assay in all cases: NCI-60 one-dose screen, 48 h (100 = growth as untreated, 0 = no growth, -100 = all killed)
Details in all cases: 10 µM unless noted
[1] = tested on: HCT-15 colon
[2] = tested on: HT29 colon
[3] = tested on: SNB-75 CNS
[4] = tested on: SNB-19 CNS
[5] = tested on: U251 CNS
[6] = tested on: PC-3 prostate
[7] = tested on: SK-MEL-5 melanoma
[8] = tested on: UACC-62 melanoma
[9] = tested on: LOX IMVI melanoma
[10] = tested on: SK-MEL-28 melanoma

Measured: growth

COCCNC(=O)Nc1ccc2nc(-c3cccs3)c(-c3cccs3)nc2c1
inactive: [1] 90.9% | [2] 87.8% | [3] 81.6% | [4] 95.5% | [5] 96.7% | [6] 79.2% | [7] 89.5% | [8] 85.1% | [9] 82.8% | [10] 96.7%

COc1ccc(/C=N\Nc2nc(SCCC(C)C)nc(-c3ccc(OC)cc3)c2C#N)cc1
inactive: [1] 74.6% | [2] 55% | [4] 69.5% | [6] 72.3% | [7] 94.3% | [8] 79.1% | [9] 66% | [10] 104%
active: [3] -19.4% | [5] 7.04%

COc1ccc(/C=C(\C#N)n2nnc3ccc(Cl)cc32)cc1
inactive: [1] 38.9% | [2] 26.3% | [3] 20.4% | [4] 55.2% | [5] 61.7% | [6] 63.7% | [7] 81.7% | [8] 62.3% | [9] 56.9% | [10] 71.4%

N=C(N)c1ccc(-c2ccc(-c3ccc(Cl)c(Cl)c3)s2)nc1
inactive: [3] 84.8% | [4] 11.7% | [7] 91.3% | [8] 81% | [10] 107%
active: [1] -71.9% | [2] 5.19% | [5] -55.7% | [6] -16.9% | [9] -88.6%

C=C(C)[C@@H]1CC[C@]2(CO)CC[C@]3(C)[C@H](CC[C@@H]4[C@@]5(C)CC[C@H](NCO)C(C)(C)[C@@H]5CC[C@]43C)[C@@H]12
active: [1] -80.7% | [2] -39.4% | [3] -94.7% | [5] -68.6% | [6] -3.03% | [7] -90.1% | [9] -99.8% | [10] -86.3%
inactive: [4] 42.3% | [8] 83.6%

CC1OC(n2c3ccccc3c3c4c(c5c6ccccc6[nH]c5c32)C(=O)N(CCN2CCCC2)C4=O)CC(O)C1O (stereo not given)
inactive: [1] 10.7% | [3] 12.1% | [4] 35.1% | [5] 37.9% | [6] 33.2% | [7] 61.3% | [8] 67.7% | [9] 25.3% | [10] 91.4%
active: [2] -49.9%

COC1=CC(c2ccc[nH]2)=N/C1=C\c1[nH]c(C)c(CC(=O)OCc2ccccc2)c1CCC(=O)OCc1ccccc1
active: [1] -56.7% | [2] 0.828% | [3] -6.6% | [5] -71.4% | [6] -40.3% | [7] -93.8% | [8] -69.7% | [9] -80.7% | [10] -52.4%
inactive: [4] 25.5%

CC(=O)n1nc(C(=O)OC(C)(C)c2ccccc2)c2ccccc21
inactive: [1] 101% | [2] 97.5% | [3] 80.8% | [4] 95.7% | [5] 98.6% | [6] 92.3% | [7] 96.9% | [8] 93% | [9] 91.2% | [10] 90.4%

O=C(NNC(=O)c1ccc(NC(=O)c2ccccn2)cc1)Nc1ccc([N+](=O)[O-])cc1
inactive: [1] 100% | [2] 110% | [3] 81.4% | [4] 83.6% | [5] 78.5% | [6] 94.5% | [7] 102% | [8] 94% | [9] 105% | [10] 99%

COc1cc2ncnc(Nc3ccc(S(=O)(=O)Nc4cc(C)on4)cc3)c2cc1OCCCN1CCN(c2ccc(F)cc2)CC1
inactive: [1] 110% | [2] 112% | [3] 85.4% | [4] 97.3% | [5] 93.6% | [6] 101% | [7] 103% | [8] 91% | [9] 89.8% | [10] 107%

Nc1ncnc2c1N=C(c1ccc(Br)cc1)CC(c1cccc(Nc3ccnc4cc(C(F)(F)F)ccc34)c1)N2 (stereo not given)
inactive: [1] 27.2% | [2] 26.4% | [3] 66.2% | [4] 70.6% | [5] 51% | [6] 39% | [7] 49.5% | [8] 74.3% | [9] 63.3% | [10] 72.2%

N#C/C(=C\c1c(-c2ccccc2)[nH]c2ccccc12)C(N)=O
inactive: [1] 56.4% | [2] 67.4% | [3] 32.5% | [4] 89.6% | [5] 79.6% | [6] 69.8% | [7] 64.7% | [8] 58.9% | [9] 76.2% | [10] 97.6%

COCCn1cc(-c2nc(-c3cc4cccnc4[nH]3)cs2)c2cc(OC)ccc21
inactive: [1] 20.3% | [2] 30.9% | [4] 61.6% | [5] 32.8% | [6] 10.4% | [7] 39.1% | [8] 49.8% | [9] 33.2% | [10] 62.8%
active: [3] 9.81%

O=C(c1ccccc1)c1ccc(C2CCCCC2)cc1
inactive: [1] 91.5% | [2] 91.5% | [3] 97.5% | [4] 86.7% | [5] 88.9% | [6] 103% | [7] 96.6% | [8] 86.8% | [9] 94.6% | [10] 103%

O=C(Nc1nc2cc(C(=O)N3CCN(C(c4ccccc4)c4ccccc4)CC3)ccc2o1)c1ccc(NC2CCCCC2)c([N+](=O)[O-])c1
inactive: [1] 35.1% | [2] 62.2% | [3] 71.7% | [4] 48.3% | [5] 32.5% | [6] 53.9% | [7] 49.7% | [8] 45.8% | [9] 45.5% | [10] 66.5%

Clc1cc(Cl)c(Cl)c(-c2nnc(SCc3ccncc3Br)o2)c1
inactive: [1] 112% | [2] 102% | [3] 84.4% | [4] 102% | [5] 90.3% | [6] 92.4% | [7] 81.8% | [8] 89.7% | [9] 95% | [10] 94.4%

COCCOc1cc2ncnc(N3CCN(c4ncc(S(=O)(=O)N5CCCCC5)cn4)CC3)c2cc1OCCOC
inactive: [1] 89.9% | [2] 109% | [3] 110% | [4] 96.2% | [5] 97.7% | [6] 88.7% | [7] 102% | [8] 95.3% | [9] 87.4% | [10] 112%

O=C(CSc1nc2ccc([N+](=O)[O-])cc2[nH]1)Nc1ccc([N+](=O)[O-])cc1
active: [7] -12.7% | [8] 2.77%
inactive: [1] 22.9% | [2] 13.1% | [3] 29.7% | [4] 12.4% | [5] 13.7% | [6] 12.7% | [9] 23.5% | [10] 30.7%

Nc1cnc(C(=O)NNc2nc3cc(F)ccc3n3cccc23)cn1
inactive: [1] 24.8% | [2] 35% | [3] 87.2% | [4] 36.1% | [5] 36.7% | [6] 47.2% | [7] 34.5% | [8] 22.7% | [9] 22% | [10] 40%

c1ccc(-c2oc(-c3ccccc3)c(CN3CCCCC3)c2CN2CCCCC2)cc1
inactive: [1] 19.4% | [2] 10.9% | [3] 55.6% | [4] 44.5% | [5] 25.2% | [6] 19.6% | [8] 37.6% | [9] 22.3% | [10] 10.1%
active: [7] -87%

Nc1c(C(=O)Nc2ccccc2F)sc2nc3c(cc12)CCCC3
inactive: [1] 28.7% | [2] 11.3% | [3] 37.5% | [4] 33.7% | [5] 26.7% | [6] 27.7% | [7] 15.5% | [8] 26.7% | [9] 40.5% | [10] 73.7%

Oc1c(I)cc(I)cc1CNCCN(Cc1ccccn1)Cc1ccccn1
active: [1] -30.4% | [2] -37% | [3] -57.2% | [5] -29.1% | [6] -41% | [7] -97% | [8] -14.3% | [9] -64.2% | [10] -14%
inactive: [4] 16.7%

O=C1/C(=C/c2ccccc2Br)COc2ccc(O)cc21
inactive: [1] 40.7% | [2] 48.8% | [3] 89.3% | [4] 75% | [5] 46.1% | [6] 60.7% | [7] 94.6% | [8] 66.4% | [9] 18.8% | [10] 101%

CC(=O)O[C@H]1CC2CCC3C(CC[C@@]4(C)C3C[C@H]([N+]3(C)CCCCC3)[C@@H]4OC(C)=O)[C@@]2(C)C[C@@H]1N1CCCCC1 (stereo not given in full)
inactive: [1] 118% | [2] 105% | [3] 99.6% | [4] 100% | [5] 90.8% | [6] 92.8% | [7] 112% | [8] 92.6% | [9] 95.2% | [10] 108%

Cc1cc(C(=O)Nc2ncc(Cc3cccc(C(F)(F)F)c3)s2)c2ccccc2n1
inactive: [1] 17.3% | [3] 18.1% | [4] 44.7% | [5] 18.5% | [6] 26.7% | [9] 12.6% | [10] 40.4%
active: [2] 8.85% | [7] 0.694% | [8] 9.95%

Nc1c(C(=O)Nc2ccccc2C(F)(F)F)sc2nc3c(cc12)CCC3
inactive: [1] 97.3% | [2] 94.3% | [3] 97.4% | [4] 98.4% | [5] 93.9% | [6] 100% | [7] 98.6% | [8] 81% | [9] 110% | [10] 94.5%
